Measured values taken from PubChem BioAssay AID686978 (National Center for Advancing Translational Sciences (NCATS), 2013).
About 64,000 (15%) of roughly 420,000 compounds were called active. Not shown: some 27% with an inconclusive outcome. The list is a sample of the results. Values without a mark were called inactive. Calls follow the shape of the dose curve; as a rule, active = well fitted inhibition curve with a large enough effect; inconclusive = small, poorly fitted or top-dose-only effect; inactive = flat fitted curve, though single readings scatter.

Assay: qHTS for Inhibitors of human tyrosyl-DNA phosphodiesterase 1 (TDP1): qHTS in cells in absence of CPT; also: nearly all actives have a fitted effect of over 55% in size
Conditions: DT40 Tdp1-/- hTDP1 cells, no CPT, ATP luminescence, 48 h; activity change, negative = growth inhibition: at 46.2 µM (top of the series)
How it was run: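 Stably hTDP1-transfected Tdp1-null chicken DT40 cells were treated with library compounds minus camptothecin and grown for at least 48 hr at 37 °C, after which cellular ATP was quantified by luminescence.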
% is scaled to controls: 0 for no effect and ±100 for the full control effect; potency is read from the fitted curve at half-maximal effect.

Compound	activity change, negative = growth inhibition [%]	Potency
COC(=O)CN1C(=S)N(c2ccccc2)C(=O)C1CC(=O)Nc1ccc(Cl)cc1 (stereo not drawn)	-25.1	–
O=C(NN1C(=O)C2CCCCC2C1=O)c1ccco1 (stereo not drawn)	8.23	–
O=C(/C=C/c1cc2c(cc1Br)OCO2)NCc1ccc(Cl)cc1	-13.7	–
COC(=O)c1ccccc1SC1CC(=O)N(c2cccc(C)c2)C1=O (stereo not drawn)	–	8.2 µM (active)
CC1CCN(C(=O)/C(=C\c2ccccc2F)NC(=O)c2ccccc2)CC1	-22.6	–
Cc1[nH]n(-c2ccccc2)c(=O)c1/C=N/NC(=O)c1ccoc1C	–	1.84 µM (active)
C=CCNc1nnc(SCC(=O)N2CCCCC2)c2ccccc12	4.38	–
Cc1ccc(C(=O)NCCN2CCOCC2)cc1C	-4.96	–
COc1ccc(Cl)cc1-n1c(=S)sc2c(=O)n(-c3ccc(F)cc3)c(SCC(=O)O)nc21	1.54	–
CCOn1c(SC(C)C)nc2ccccc2c1=O	-21.4	–
COc1ccc(C2(Nc3cccc(F)c3)C(=O)c3ccccc3C2=O)cc1	5.13	–
Cc1ccc(NC(=O)COC(=O)CN2CCSC2=O)cc1F	9.29	–
CC(C)c1nnc(NC(=O)COC(=O)/C=C/c2ccc([N+](=O)[O-])cc2)s1	-1.16	–
C/C(Cn1nnc2ccccc21)=N\OC(=O)c1cc(F)c(F)cc1Cl	29.1	–
COc1ccc(CN2CN(C(C)C)CSC2=S)cc1	–	3.26 µM (active)
O=C(Nc1c2c(nn1-c1ccccc1)CS(=O)(=O)C2)C1CCCC1	-18.2	–
COC(=O)c1sc(NC(=O)c2ccc(OC)cc2OC)nc1C	-21.8	–
COc1cc2[nH]c(O)c(C=O)c2cc1OC	-9.43	–
CCc1ccccc1N1C(=O)CN(S(=O)(=O)CC)CC1(C)C(=O)NC1CCCCC1 (stereo not drawn)	-10.3	–
Cc1occc1C(=O)NNC(=S)NCC(C)C	-1.82	–
Cn1ccc(NC(=O)Nc2ccc(Cl)cc2)n1	-0.619	–
Cc1ccc(C)c(S(=O)(=O)N2CCCOC2CNC(=O)C(=O)NC2CCCCC2)c1 (stereo not drawn)	-23	–
Cc1nnsc1C(=O)N/N=C/c1cccc(C(F)(F)F)c1	-5.29	–
Cc1ccc(-c2c(N)nc3ncccn23)cc1	6.62	–
COc1ccccc1C(=O)Nc1ccc(OCc2nnc3c4ccccc4c(C)nn23)cc1	–	13 µM (active)
COc1ccc(NC(=O)N(C)C[C@H]2Oc3ccc(NC(=O)C4CC4)cc3C(=O)N([C@H](C)CO)C[C@@H]2C)cc1	6.81	–

Compound	activity change, negative = growth inhibition [%]	Potency
O=C(Nc1ncc([N+](=O)[O-])s1)C1COc2ccccc2O1 (stereo not drawn)	–	18.4 µM (active)
CC(=O)Nc1ccc(S(=O)(=O)NC2(C(F)(F)F)C(=O)NC(C)=C2C#N)cc1 (stereo not drawn)	-6.96	–
Cn1c2c(c(=O)n(C)c1=O)C1c3ccccc3OCC1C(C)(C)O2 (stereo not drawn)	-20.6	–
CC(=O)OCc1cc(=O)n(C)c(=O)n1C	-3.09	–
COC(=O)[C@@]12C[C@@H](CC(=O)N3CCCCC3)C(=O)N(Cc3ccc4c(c3)OCO4)C1=CCC(C)(C)C2	–	20.6 µM (active)
O=C(CCc1ccc(S(=O)(=O)N2CCOCC2)cc1)NN=C1CCCCCCC1	-23.8	–
COc1ccc(C2CC(c3cccs3)=NN2C(=O)CCC(=O)O)cc1OC (stereo not drawn)	3.1	–
CCOc1cc(/C=N/NC(=O)c2ccncc2)cc(Br)c1O	1.15	–
O=C(NNC(=O)c1ccccc1O)c1ccccc1O	–	2.91 µM (active)
Brc1cccc(-c2nnn3c2nc(NC2CCCCC2)c2ccccc23)c1	-26.7	–
CN(C)c1ccc(/C=C/C(=O)c2ccc(C(C)(C)C)cc2)cc1[N+](=O)[O-]	–	23.1 µM (active)
O=C(Nc1cccnc1)c1ccc(Cl)c([N+](=O)[O-])c1	-18.2	–
Clc1ccc(-c2nnc(-c3ccccc3)nc2N2CCSCC2)cc1	–	14.6 µM (active)
COC(=O)C1=C(C(=O)c2ccc(C)cc2)C(c2ccccc2)n2nnnc2N1 (stereo not drawn)	-11.2	–
Cc1cccc(NC(=O)c2ccc3nsnc3c2)c1C	-27.4	–
Cc1noc(C)c1C(=O)NCCc1ccc(S(N)(=O)=O)cc1	7.32	–
Cc1cc(=O)oc2cc(OCC(=O)N3CCN(c4ccc(F)cc4)CC3)c(Cl)cc12	-7.04	–
COCCN(C(=O)COC(=O)Cc1cccc(OC)c1)c1c(N)n(Cc2ccccc2)c(=O)[nH]c1=O	16.1	–
O=C(O)CCC(=O)NCc1ccc2[nH]c3c(c2c1)CCCC3	-2.01	–
CCOC(=O)NNC(=O)c1ccc(Cl)cc1	-8.72	–
CSc1ncnc2sc(C)c(C)c12	-11.7	–
Cc1ccc(C(=O)N2CCC(n3nccc3NC(=O)Nc3cccc(F)c3)CC2)cn1	10.4	–
Cc1cccc(-n2c(Cc3cc(=O)[nH]c(=O)[nH]3)nnc2SCC(=O)Nc2cccc(C(F)(F)F)c2)c1	1.12	–
CCCCCOc1ccc(CSC2=NCCN2)cc1[N+](=O)[O-]	–	23.1 µM (active)
Cc1ccc(-n2c(=O)c(C#N)cc3c(=O)n4ccccc4nc32)cc1C	–	23.1 µM (active)
O=C(COC(=O)c1ccccc1O)NCc1ccco1	25.6	–

Compound	activity change, negative = growth inhibition [%]	Potency
CCCCCCCCCCOC(=O)Cn1c(COc2ccc(C)cc2)[n+](C)c2ccccc21	–	3.26 µM (active)
COc1ccc(NC(=O)c2cc(=O)[nH]c3ccccc23)cc1S(=O)(=O)N1CCOCC1	8.13	–
CCOC(=O)C1(CCOc2ccccc2)CCN(Cc2ccc(C#CCCO)cc2)CC1	–	16.4 µM (active)
CC(C)Cn1c(CCC(=O)O)ccc1-c1cccs1	-11.6	–
O=C(Nc1cccc(Cl)c1)Nc1ccccc1NS(=O)(=O)c1cccs1	-27.6	–
CCCCC(=O)NCc1ccc(F)cc1	-5.14	–
COc1ccc(Cc2nnc(SCC(=O)Nc3ccc(C)c(C)c3)o2)cc1OC	-26.6	–
CCCOc1ccccc1-c1nc(SCCC(=O)O)n[nH]1	-26.8	–
O=C(C1Cc2ccccc2CN1C(=O)c1ccco1)N1CCN(c2ccccc2)CC1 (stereo not drawn)	-5.87	–
CC(CNC(=O)Cn1cnc2c(OCc3ccccc3)ncnc21)c1ccccc1 (stereo not drawn)	-19.5	–
CC(=O)c1ccccc1NC(=O)C1CC(=O)N(c2ccc3c(c2)OCCO3)C1 (stereo not drawn)	-13.3	–
COc1ccc(C)cc1N(C)C(=O)c1coc(=O)c2ccccc12	-19.8	–
CCOC(=O)c1c(-c2ccc(C)cc2)csc1/N=C(\C)C1=C(O)c2ccccc2C1=O	–	18.4 µM (active)
CCC1=C(OC(=O)N(CC)CC)N2C(=O)OC(=NCC3CC3)[C@]2(C)[C@H]2C1=CC[C@H]1C(=O)N(CC(=O)OC)C(=O)[C@H]12	-5.13	–
COCCCNS(=O)(=O)c1cccc(S(=O)(=O)c2cccc(S(=O)(=O)NCCCOC)c2)c1	-19.7	–
O=C(O)c1ccc(F)c(S(=O)(=O)Nc2ccccc2)c1	-25.1	–
Cc1ccc2c(c1)N(CC(=O)NCCc1ccc(Cl)cc1)C(=O)c1cccnc1O2	–	1.16 µM (active)
CN(Cc1c(F)cccc1Cl)C(=O)COC(=O)Cn1cnc2ccccc2c1=O	3.31	–
O=C1c2ccccc2NC(c2ccccc2O)N1NS(=O)(=O)c1ccccc1 (stereo not drawn)	-7.78	–
CS(=O)(=O)c1ccc2nc(NC(=O)c3ccc(N4CCCC4=O)cc3)sc2c1	-0.935	–
COc1ccc(S(=O)(=O)N2CCCC(C(=O)NCCCn3ccnc3)C2)cc1OC (stereo not drawn)	-13.3	–
CC(C)CC[n+]1ccn(C2=C([O-])c3ccccc3C(=O)/C2=N\S(=O)(=O)c2ccccc2)c1	–	10.3 µM (active)
Cc1noc(C)c1S(=O)(=O)N(C)C[C@H]1Oc2ccc(NC(=O)C3CC3)cc2C(=O)N([C@H](C)CO)C[C@@H]1C	-17.6	–
NCCCNCCCCN(CCCN)/[N+]([O-])=N/O	–	13.3 µM (active)
CCOC(=O)c1c(NC(=O)/C(C#N)=C/c2ccccc2)sc2c1CCC2	8.89	–
N#Cc1ccccc1S(=O)(=O)N1CCN(Cc2c(O)ccc3ccccc23)CC1	0.994	–

Compound	activity change, negative = growth inhibition [%]	Potency
COc1ccc(CNC(=O)c2ccc(NS(=O)(=O)c3ccc4[nH]c(=O)[nH]c4c3)cc2)cc1OC	-1.23	–
O=C(COc1ccccc1F)OCc1cc(=O)n2nc(C3CCCCC3)sc2n1	5.26	–
COc1cccc(C(=O)NC2(C(F)(F)F)C(=O)Nc3c2c(=O)[nH]c(=O)n3-c2ccc(C)cc2)c1 (stereo not drawn)	–	23.1 µM (active)
CCN(CC(=O)NCc1cccs1)C(=O)/C=C/c1ccc(C)cc1	1.01	–
CCOc1ccccc1C1CC(c2cccc(NS(C)(=O)=O)c2)=NN1C(=O)c1ccccc1 (stereo not drawn)	-12	–
COC(=O)c1ccc(Cc2ccccc2)o1	-14	–
COC(=O)c1cccc(C(=O)N2CCC(CCC(=O)NCc3ccc(F)cc3)CC2)c1	-6.05	–
CC1CCc2sc(C(=O)N/N=C/C3CCCCC3)cc2C1 (stereo not drawn)	-4.82	–
CCOc1ccc(-c2c(C)n([O-])c3c([n+]2=O)CCCC3)cc1	-1.93	–
O=C(Cn1ncc2c3ccccc3n(Cc3ccccc3)c2c1=O)NC1CCCCCC1	–	3.66 µM (active)
CC1(C)NC(=O)N(CC(=O)Nc2ccc(-c3ccccc3)cc2)C1=O	-1.23	–
NC(=O)C[C@@H]1NC(=O)CNC(=O)c2cc([N+](=O)[O-])cc(I)c2NCCC(C(N)=O)NC1=O (stereo partly drawn)	18.2	–
CCOC(=O)CN1C(=O)C(O)(CC(=O)c2ccccn2)c2ccccc21 (stereo not drawn)	–	4.11 µM (active)
Cc1nc(Cl)c2oc3ccccc3c2n1	10.8	–
COc1cc2ccccc2cc1C(=O)N1CCOCC1	3.89	–
Cc1ccc(-n2nnnc2CNC(=O)c2ccccc2C)cc1C	-10.6	–
COc1ccc(S(=O)(=O)N2CCOC2CNC(=O)C(=O)NCc2ccncc2)cc1OC (stereo not drawn)	-2.25	–
Cc1cccc2sc(N(CCCN(C)C)C(=O)CCS(=O)(=O)c3ccccc3)nc12	–	1.64 µM (active)
COc1ccc(-n2c(C)nn(CC3CC3)c2=O)cc1	10.3	–
Cc1c(C(=O)Nc2ccccc2Cl)oc2ccc(S(=O)(=O)N3CCC4(CC3)OCCO4)cc12	-27.9	–
O=C(CSc1nnc(Cc2ccccc2)n1-c1ccccc1)N1CCOCC1	-0.859	–
CCOC(=O)N1CCc2c(sc3c2C(=O)NC(c2ccccc2F)N3)C1 (stereo not drawn)	–	16.4 µM (active)
COc1ccc(C(=O)Nc2onc3c2CCCC3)cc1	-21	–
Cc1ccccc1NC(=O)c1cc(S(=O)(=O)Nc2cccc(C(=O)O)c2)ccc1Cl	16	–
O=C1NC[C@H](CCCCN2C[C@H](Cc3ccc(O)cc3)N(CCc3ccccc3)C(=O)C2=O)N(CCc2ccccc2)C1=O	-4.41	–
